From PubChem BioAssay (NCI) come the findings set out here.

About 79,000 compounds went through this panel and 15% of them were active in at least one assay; those are over-represented in the sample as a whole. Values without a mark were called inactive. Calls of active or inactive are those of the source. No stated cut-off is given here; in the data, active means growth inhibition above about 70%; inactive means the rest.

The nature of test [1]: NCI Yeast Anticancer Drug Screen. Data for the rad50 strain (AID 155).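 Further: 0% = growth of vehicle-only cultures of the same strain.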 The conditions noted are these: S. cerevisiae rad50 strain growth inhibition; at 50.0 µM; stronger effect = higher value. In short, it runs like this: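 Yeast carrying a defined DNA repair defect were exposed to test compounds, and growth was compared with vehicle-treated controls to give percent inhibition.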
The nature of test [2]: NCI Yeast Anticancer Drug Screen. Data for the mec2-1 strain (AID 157). Particulars: S. cerevisiae mec2-1 strain, at 50.0 µM, stronger effect = higher value. The essentials:
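Strain: mec2-1 (DNA repair/cell cycle alteration). Compound exposure, then growth measured; inhibition expressed relative to vehicle.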

A short description of test [3]: NCI Yeast Anticancer Drug Screen. Data for the sgs1 mgt1 strain (AID 161).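 Further: 0% = growth of cultures given vehicle only.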 Particulars: S. cerevisiae sgs1 mgt1 strain, at 50.0 µM, stronger effect = higher value. The essentials: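 Mutant yeast exposed to compound; growth scored against vehicle-only wells.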
Test [4] is described as follows: NCI Yeast Anticancer Drug Screen. Data for the cln2 rad14 strain (AID 165).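 Further: 0% = growth equal to vehicle treated cultures.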 The conditions noted are these: S. cerevisiae cln2 rad14 strain, at 50.0 µM, stronger effect = higher value. The essentials:
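Compounds are applied to the cln2 rad14 yeast strain, and growth is then compared with that of vehicle-treated cultures to give inhibition.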

Test [5] is described as follows: NCI Yeast Anticancer Drug Screen. Data for the bub3 strain (AID 167). Particulars: S. cerevisiae bub3 mutant strain, at 50.0 µM, stronger effect = higher value. In short, it runs like this: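 Compounds were applied to a genetically altered yeast strain carrying a cell-cycle control defect. Growth inhibition was scored against vehicle-treated controls.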
The nature of test [6]: NCI Yeast Anticancer Drug Screen. Data for the mlh1 rad18 strain (AID 175). The conditions noted are these: S. cerevisiae mlh1 rad18 strain growth inhibition; at 50.0 µM; stronger effect = higher value. In short, it runs like this: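 Read-out is yeast growth inhibition, calculated against vehicle-only controls. The compound was applied to a strain engineered with DNA damage repair alterations.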

Turning to `CCCCCC(CN(C)C)C(O)CCc1ccc(Cl)c(Cl)c1` (stereo unspecified), the growth inhibition in test [1] was 98.5% (active); in test [2], 79.2% (active); in test [3] it was 98% (active); in test [4] it was 98.5% (active); in test [5], 80.5% (active); in test [6], 98.6% (active).

Turning to `CCCCCCCCCCCCCCCCCC(=O)Oc1c(C(C)CC)cc([N+](=O)[O-])cc1[N+](=O)[O-]` (stereo unspecified), the growth inhibition was 13.2% in test [1]; 25% in test [2]; 46.2% in test [3]; 2.85% in test [4]; 10.1% in test [5]; 53.9% in test [6].

On to `COc1cccc(NC(=O)/C(CS(=O)(=O)CCC(C(C)=O)C(C)=O)=N\NC(C)(C)C)c1`, for which the growth inhibition in test [1] is 11.7%; in test [2], 0.7%; in test [3] it was -20.8%; in test [4], -21.9%; in test [5] it was 1.3%; in test [6] it was 7.1%.

As to `OCCOc1ccc(C(Cc2ccccc2)N(CCO)CCO)cc1` (stereo unspecified), the growth inhibition was -10.1% in test [1]; 2.15% in test [2]; 7.5% in test [3]; -12.6% in test [4]; 4.7% in test [5]; -1.45% in test [6].

`CCCCCCCCCCCC1=C(O)C(=O)C(Br)=C(O)C1=O`: the growth inhibition was 39.6% in test [1]; 14.3% in test [2]; 44.9% in test [3]; 19.1% in test [4]; -9.65% in test [5]; 49.9% in test [6].

Regarding `O=C(CSc1nnc(-c2ccc(N=Cc3ccc(Cl)cc3)cc2)o1)Nc1ccc(Cl)cc1`, the growth inhibition in test [1] is 3.1%; in test [2], -41%; in test [3], -2.25%; in test [4] it was -66%; in test [5], -11.8%; in test [6] it was 0%.

Turning to `Nc1nc(-c2ccccc2)nc(-c2ccccc2)n1`, the growth inhibition was -2.95% in test [1]; -7.05% in test [2]; -8.4% in test [3]; -14.2% in test [4]; -21.7% in test [5]; -16.4% in test [6].

With `CCOC(=O)C(NC(=O)c1ccccc1)(C(=O)OCC)c1ccccn1`, the growth inhibition is 8.55% in test [1]; -13.5% in test [2]; 9.65% in test [3]; 18.8% in test [4]; 9.6% in test [5]; 22.6% in test [6].

Turning to `CN(C)N1C(=C(C#N)C#N)C(c2ccccc2)CC1C#N` (stereo unspecified), the growth inhibition in test [1] is 9.55%; in test [2], 12.9%; in test [3], -22.8%; in test [4], 13.2%; in test [5], -25.8%; in test [6], -41.5%.

With `NC(=O)N/N=C1\CC2CCC1C2Cl` (stereo unspecified), the growth inhibition was -0.05% in test [1]; -1.35% in test [2]; -5% in test [3]; -0.45% in test [4]; -13.7% in test [5]; -14.8% in test [6].

Regarding `CCOc1c(C(=O)O)cnc2ccccc12`, the growth inhibition in test [1] was -6.2%; in test [2], 19.5%; in test [3], -6.2%; in test [4], -38.9%; in test [5] it was -19.6%; in test [6], -0.75%.

As for `Cc1cc2ccccc2c[n+]1CC(=O)CC([O-])(C(F)(F)F)C(F)(F)F`, the growth inhibition in test [1] is 2.85%; in test [2] it was 3.25%; in test [3], -5.65%; in test [4], 4.1%; in test [5] it was 16.4%; in test [6], -14.9%.

In the case of `O=N[C@@H]1CCC[C@H](Cl)C1`, the growth inhibition is 3.95% in test [1]; -6.65% in test [2]; -0.1% in test [3]; 17.2% in test [4]; 5.75% in test [5]; 15.6% in test [6].

With `NC(C(F)(F)F)(C(F)(F)F)P(=O)(Cc1ccccc1)Cc1ccccc1`, the growth inhibition is -8.35% in test [1]; -47.4% in test [2]; -18.7% in test [3]; -13.8% in test [4]; -23.1% in test [5]; 7.85% in test [6].

As for `COC1CC(OC2CCC3(C)C(=CCC4C3C(OC(C)=O)C(OC(=O)CC(C)C)C3(C)C(C(C)=O)CCC43O)C2)OC(C)C1OC1CC(OC)C(OC2CC(OC)C(OC3OC(C)C(OC4OC(CO)C(O)C(O)C4O)C(OC)C3O)C(C)O2)C(C)O1` (stereo unspecified), the growth inhibition in test [1] is 2.4%; in test [2] it was 5.2%; in test [3], 16.4%; in test [4] it was 21.6%; in test [5], -7.45%; in test [6], -38.4%.

`CC(C)NC(=O)OCc1c(COC(=O)NC(C)C)c2cccn2c2c1cnn2-c1ccccc1`: the growth inhibition in test [1] was -0.9%; in test [2], 0.6%; in test [3], -11.2%; in test [4] it was -3.7%; in test [5], 0.15%; in test [6], 18.3%.

For the compound `[N-]=[N+]=CC(=O)CCN1C(=O)c2ccccc2C1=O`, the growth inhibition is -9.85% in test [1]; -0.85% in test [2]; -4.75% in test [3]; -3.85% in test [4]; 1.15% in test [5]; -1.55% in test [6].

With `COC(=O)c1c2c(cc3c1CC1(C3)Cc3cc4c(c(C(C)=O)c3C1)CCC4)C=CC2` (stereo unspecified), the growth inhibition in test [1] is 0.15%; in test [2], -12.3%; in test [3] it was -26.1%; in test [4], 1.35%; in test [5], -5.75%; in test [6], -22.6%.

As to `O=C(NCc1ccccc1)NCc1ccccc1`, the growth inhibition in test [1] is -25.5%; in test [2], -0.65%; in test [3] it was -2.5%; in test [4], -13.8%; in test [5], -18.4%; in test [6] it was -4.5%.

As for `Cc1cccc(CN(C)C)c1C=C(c1ccccc1)c1ccccc1`, the growth inhibition is 11.9% in test [1]; -1% in test [2]; 10.6% in test [3]; -0.05% in test [4]; 8.7% in test [5]; 33% in test [6].

On to `OCc1cc(Cl)cc(Cc2cc(Cl)cc(Cc3cc(Cl)cc(Cc4cc(Cl)cc(Cc5cc(Cl)cc(CO)c5O)c4O)c3O)c2O)c1O`, for which the growth inhibition in test [1] is -14.8%; in test [2] it was -17.4%; in test [3], -9.35%; in test [4], -28.4%; in test [5] it was -18.9%; in test [6], -27.9%.

Turning to `CC1(C)OC(=O)C(C(N)=O)C1c1ccc(Cl)cc1` (stereo unspecified), the growth inhibition was 6.15% in test [1]; 0.8% in test [2]; -5.65% in test [3]; -3% in test [4]; -6.25% in test [5]; 13.8% in test [6].

On to `NCCCNCCCCN1CCOC1=O`, for which the growth inhibition in test [1] was 2.8%; in test [2], 1.65%; in test [3] it was -3.1%; in test [4] it was -6.6%; in test [5], -11.3%; in test [6] it was -17.9%.

With `C1=NCCN=Cc2ccccc2O/N=N/Oc2ccccc21`, the growth inhibition in test [1] was -14.9%; in test [2], -1.95%; in test [3] it was -0.85%; in test [4] it was -44.4%; in test [5], 15.4%; in test [6], -4.7%.

Turning to `COC1(OC)OC(c2ccc([N+](=O)[O-])cc2)=C(c2ccc([N+](=O)[O-])cc2)OC1(OC)OC`, the growth inhibition in test [1] was 56%; in test [2], 49.9%; in test [3], 38.5%; in test [4], 57.4%; in test [5], 49%; in test [6] it was 37.9%.

In the case of `O=[N+]([O-])c1ccc(S(=O)(=O)Nc2ccccc2-c2ccccc2)cc1`, the growth inhibition in test [1] is 99% (active); in test [2] it was 99% (active); in test [3], 99.3% (active); in test [4], 98.2% (active); in test [5], 98.8% (active); in test [6] it was 98.7% (active).

As to `Nc1nc2c(c(-c3ccc(Cl)cc3)n1)CN(CCCC(=O)O)C2=O`, the growth inhibition is -1.8% in test [1]; 13.9% in test [2]; 7.4% in test [3]; -0.15% in test [4]; 2.35% in test [5]; 10.7% in test [6].

For the compound `NC(CCCCC(=O)O)C(=O)O` (stereo unspecified), the growth inhibition in test [1] was -30.1%; in test [2], -22.3%; in test [3], -12.9%; in test [4], -38.2%; in test [5], -11.2%; in test [6], 0.15%.

As to `C=CCCCCCCCCCCCCCC`, the growth inhibition in test [1] was -0.85%; in test [2] it was -2.3%; in test [3], -4%; in test [4], 10%; in test [5] it was -7.5%; in test [6] it was 26.9%.

Take `COc1cc(OC)c(OC)cc1/C=C/c1cc[n+](C)c2ccccc12`: the growth inhibition is 9.1% in test [1]; -6.35% in test [2]; 11.6% in test [3]; -0.8% in test [4]; 4.95% in test [5]; 8.05% in test [6].

With `Cc1cc2c(C(C)C)c(O)c(O)c(C=Nc3ccccc3)c2c(O)c1-c1c(C)cc2c(C(C)C)c(O)c(O)c(C=Nc3ccccc3)c2c1O`, the growth inhibition was 1.45% in test [1]; 34% in test [2]; 49.6% in test [3]; -23% in test [4]; -2.3% in test [5]; 52.8% in test [6].

For the compound `OC(c1ccccc1)C(CN1CCCCC1)c1ccccc1` (stereo unspecified), the growth inhibition is 3.9% in test [1]; 2.55% in test [2]; 24.9% in test [3]; -11.8% in test [4]; 4.95% in test [5]; 15.4% in test [6].

On to `O=C1c2ccccc2Cc2ccc(O)cc21`, for which the growth inhibition in test [1] is 47.1%; in test [2], 21.3%; in test [3], 11.1%; in test [4] it was 10.3%; in test [5], 11.8%; in test [6], 10.8%.

Take `O=S(=O)(O)SCC1=NCCN1`: the growth inhibition in test [1] is 17.9%; in test [2], -5.1%; in test [3], -3.55%; in test [4], -34.9%; in test [5] it was 11.2%; in test [6] it was 9.85%.

Consider `CC(C)C1OC2(CCCCC2)OCC1(C)C` (stereo unspecified), for which the growth inhibition in test [1] was 23.2%; in test [2] it was 14.8%; in test [3], 8.25%; in test [4], -8.35%; in test [5] it was 21.1%; in test [6] it was 23.4%.

On to `CC1=Nc2ccccc2S/C1=C(/C)NN`, for which the growth inhibition in test [1] was 21.4%; in test [2] it was 8.55%; in test [3], 0.2%; in test [4], 15.6%; in test [5], 1.8%; in test [6], 0.9%.
